Screening data deposited in PubChem by several laboratories.
Most compounds without a hit are left out; they make up all but 2% or so of the library.
FAS-TE inh – FAS thioesterase domain inhibitors, primary screen, biochemical, fluorescence intensity, uHTS | recombinant FAS-TE, OMFH fluorogenic substrate, fluorescence endpoint | inhibition, % at 15 µM | hit rate 0.67% among 360,000 | AID 602261, 2012;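 active = compounds whose normalised, plate-corrected inhibition of enzyme fluorescence in the single-dose primary screen is 50% or more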;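 also: 0% = DMSO with enzyme and 100% = substrate without enzyme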
Target sequence (P49327 whole entry, looked up, the tested form may be a part): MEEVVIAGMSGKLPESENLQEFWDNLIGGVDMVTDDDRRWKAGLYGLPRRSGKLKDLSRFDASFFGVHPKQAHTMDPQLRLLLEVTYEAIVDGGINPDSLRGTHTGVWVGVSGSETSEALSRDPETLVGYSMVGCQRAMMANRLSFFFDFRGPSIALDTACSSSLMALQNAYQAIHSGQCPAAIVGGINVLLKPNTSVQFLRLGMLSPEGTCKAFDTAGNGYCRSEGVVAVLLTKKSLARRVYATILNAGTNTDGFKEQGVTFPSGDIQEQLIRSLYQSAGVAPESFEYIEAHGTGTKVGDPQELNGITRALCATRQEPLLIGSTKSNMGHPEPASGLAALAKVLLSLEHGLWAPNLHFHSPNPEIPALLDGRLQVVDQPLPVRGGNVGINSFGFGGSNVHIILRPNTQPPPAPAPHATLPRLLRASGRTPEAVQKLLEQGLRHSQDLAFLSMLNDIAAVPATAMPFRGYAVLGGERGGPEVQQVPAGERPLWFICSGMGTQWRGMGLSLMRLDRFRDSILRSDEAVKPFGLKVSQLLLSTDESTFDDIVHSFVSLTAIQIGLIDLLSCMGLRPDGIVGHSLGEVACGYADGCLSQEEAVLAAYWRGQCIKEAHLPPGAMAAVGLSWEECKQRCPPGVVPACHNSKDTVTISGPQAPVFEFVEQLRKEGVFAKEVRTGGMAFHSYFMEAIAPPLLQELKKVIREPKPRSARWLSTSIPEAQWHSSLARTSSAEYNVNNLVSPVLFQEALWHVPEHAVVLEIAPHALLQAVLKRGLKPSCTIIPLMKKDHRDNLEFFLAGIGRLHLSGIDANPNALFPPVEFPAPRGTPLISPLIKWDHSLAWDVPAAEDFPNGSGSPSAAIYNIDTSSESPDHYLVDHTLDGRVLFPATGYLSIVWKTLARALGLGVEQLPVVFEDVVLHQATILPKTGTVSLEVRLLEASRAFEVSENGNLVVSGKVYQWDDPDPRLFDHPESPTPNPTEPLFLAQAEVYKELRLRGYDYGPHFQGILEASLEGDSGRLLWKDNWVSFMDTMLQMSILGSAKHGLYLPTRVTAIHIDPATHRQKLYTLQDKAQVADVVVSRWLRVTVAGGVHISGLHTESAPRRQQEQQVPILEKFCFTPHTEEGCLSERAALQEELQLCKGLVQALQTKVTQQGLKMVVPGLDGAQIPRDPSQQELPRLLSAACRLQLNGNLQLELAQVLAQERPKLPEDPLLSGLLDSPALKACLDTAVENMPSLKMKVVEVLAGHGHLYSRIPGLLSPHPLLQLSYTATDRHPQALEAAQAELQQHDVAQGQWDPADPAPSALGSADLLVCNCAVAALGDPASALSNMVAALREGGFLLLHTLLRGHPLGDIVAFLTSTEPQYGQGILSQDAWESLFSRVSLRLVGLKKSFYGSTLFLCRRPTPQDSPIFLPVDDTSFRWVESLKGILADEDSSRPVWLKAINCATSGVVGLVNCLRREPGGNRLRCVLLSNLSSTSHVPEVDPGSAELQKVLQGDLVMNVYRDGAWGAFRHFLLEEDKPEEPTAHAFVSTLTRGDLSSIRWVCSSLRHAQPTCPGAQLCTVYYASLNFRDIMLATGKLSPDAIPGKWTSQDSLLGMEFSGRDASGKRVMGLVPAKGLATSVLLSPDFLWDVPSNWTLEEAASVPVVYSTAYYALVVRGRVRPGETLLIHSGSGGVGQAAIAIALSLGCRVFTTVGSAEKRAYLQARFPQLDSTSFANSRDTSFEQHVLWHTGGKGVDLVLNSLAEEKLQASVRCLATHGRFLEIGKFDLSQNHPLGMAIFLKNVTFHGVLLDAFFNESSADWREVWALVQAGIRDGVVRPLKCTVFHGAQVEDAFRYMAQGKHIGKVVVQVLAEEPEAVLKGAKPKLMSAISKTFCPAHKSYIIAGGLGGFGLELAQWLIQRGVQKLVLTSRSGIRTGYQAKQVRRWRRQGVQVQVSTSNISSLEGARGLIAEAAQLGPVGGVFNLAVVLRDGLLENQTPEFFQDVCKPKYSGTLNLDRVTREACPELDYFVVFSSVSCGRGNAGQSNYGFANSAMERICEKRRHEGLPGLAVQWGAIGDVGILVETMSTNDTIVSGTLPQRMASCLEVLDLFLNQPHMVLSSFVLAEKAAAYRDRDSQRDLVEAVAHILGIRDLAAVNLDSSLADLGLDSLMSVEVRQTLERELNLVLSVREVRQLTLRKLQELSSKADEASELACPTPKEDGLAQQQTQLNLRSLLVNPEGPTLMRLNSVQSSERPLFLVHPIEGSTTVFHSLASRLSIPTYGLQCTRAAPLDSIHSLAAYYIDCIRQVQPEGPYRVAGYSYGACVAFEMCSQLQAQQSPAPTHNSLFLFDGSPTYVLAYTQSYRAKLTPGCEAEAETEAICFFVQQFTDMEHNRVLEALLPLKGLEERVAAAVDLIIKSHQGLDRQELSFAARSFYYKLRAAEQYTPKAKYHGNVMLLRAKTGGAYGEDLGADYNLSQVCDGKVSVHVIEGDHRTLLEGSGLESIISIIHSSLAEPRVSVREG
GC-B act – human GC-B receptor activators, primary screen, HEK293 GC-B cells, cGMP TR-FRET, EC30 CNP; 0% at EC30 CNP, 100% saturating CNP; activation, % at 10 µM; hit rate 0.11% among 370,000;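 active = activation at 10 µM reaching about 35% in either raw or pattern-adjusted values, limit read from the data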
ADAM17 inh – ADAM17 inhibitors, primary screen, biochemical, QFRET; inhibition, % at 6.95 µM; recombinant ADAM17, EDANS/DABCYL FRET peptide cleavage; hit rate 0.83% among 370,000; Disintegrin and metalloproteinase domain-containing protein 17 (Homo sapiens), P78536;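 active = inhibition above the mean of compounds lying between control limits plus 3 SD, set per campaign, cut at about 8.5% in these data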;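 also: 0% = DMSO-only wells as the low control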
NPR1 activator – GC-A stimulated cGMP production enhancers – HEK293 GC-A cells, cGMP TR-FRET, EC30 ANP, primary screen | activation, % at 10 µM | hit rate 0.14% among 370,000 | 0% at EC30 ANP, 100% saturating ANP | Atrial natriuretic peptide receptor 1 (Homo sapiens), P16066; in the data active = activation above about 40%
ADAM10 inh – human ADAM10 inhibitors, primary screen, biochemical, QFRET, HTS | Disintegrin and metalloproteinase domain-containing protein 10 (Homo sapiens), O14672 | recombinant ADAM10, EDANS/DABCYL FRET peptide cleavage, 3 h | inhibition, % at 7 µM | hit rate 0.62% among 370,000;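 active = inhibition above a per-campaign cutoff equal to the mean of compounds falling between control-based bounds plus 3 SD, cut at about 20% in these data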;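 also: 0% = DMSO wells while the 100% control is not disclosed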
ADAM10 ctr – ADAM10 inhibitors, counter-screen for ADAM17 exosite inhibitor project, biochemical, FRET, human ADAM10 | shares compounds with ADAM17 inh | recombinant ADAM10, EDANS/DABCYL FRET peptide cleavage, 3 h | inhibition, % at 6.95 µM | hit rate 47% among 2,900;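 active = mean inhibition over the triplicate runs exceeds the activity threshold set in the earlier primary screen, cut at about 20% in these data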;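 also: 0% = DMSO wells and 100% = marimastat wells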
ADAM17 confirm – ADAM17 inhibitors, hit retest, confirmation, biochemical, QFRET peptide cleavage | shares compounds with ADAM17 inh | recombinant ADAM17, EDANS/DABCYL QFRET peptide cleavage | inhibition, % at 6.95 µM | hit rate 65% among 2,900 | AID 743257, 2014;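 active = mean inhibition across replicates above the hit cutoff set in the primary screen, cut at about 8.5% in these data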;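 also: 0% = DMSO wells and 100% = marimastat wells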
An asterisk follows results filed as active; nt = no result shown.

SMILES	FAS-TE inh	GC-B act	ADAM17 inh	NPR1 activator	ADAM10 inh	ADAM10 ctr	ADAM17 confirm
COc1cc(NC(=O)c2c(-c3ccccc3Cl)noc2C)c2ncccc2c1	35.6	-0.7	-0.6	-8.8	6.9	nt	nt
COc1cccc(NC(=O)CN2C(=O)CSc3ccc(S(=O)(=O)N4CCOCC4)cc32)c1	14.0	10.1	3.8	0.8	3.2	nt	nt
COC(=O)[C@]12C=CCN1[C@H](c1ccc(Cl)cc1)c1c(c3ccccc3n1S(=O)(=O)c1ccc(C)cc1)C2	nt	-14.5	-16.0	-2.9	-51.3	nt	nt
COc1ccc(C(=O)C2(C(=O)NCc3ccccc3)CC(c3ccccc3C(F)(F)F)=NO2)cc1 (centres undefined)	nt	1.7	9.1*	-1.2	12.1	21.8*	14.5*
O=C(CSc1nnc(COc2ccccc2)n1Cc1ccco1)Nc1ccc2c(c1)OCO2	nt	-6.6	4.1	-5.3	2.8	nt	nt
COCCSc1ncccc1-c1nc2ccccc2[nH]1	nt	-3.5	-23.6	1.9	-91.7	nt	nt
O=C(Nc1ccc([N+](=O)[O-])cc1)Nn1cnnc1	-5.3	-0.4	10.2*	-0.5	6.3	5.5	7.8
COc1ccc(C2OC(CCc3ccccc3)CC3=C2C(=O)OC(C)(C)O3)cc1 (centres undefined)	19.4	-3.6	8.7*	0.4	5.6	7.8	5.8
COc1ccc(C)cc1NC(=O)CN(C)S(=O)(=O)c1ccc2c(c1)CCCN2C(C)=O	-4.3	-0.3	9.0*	0.1	6.7	7.1	7.0
O=C(c1cc(C2CC2)on1)N(C1CCCCC1)C1CCCCC1	nt	-2.3	-5.3	-6.7	-12.4	nt	nt
Cc1ccc(/C=C/C(=O)Nc2ccc(Oc3ccccc3)cc2)o1	24.4	5.1	12.9*	7.0	17.6	13.7	11.2*
Cc1ccc(CSc2nnc(-c3cc(-c4ccc(F)cc4)n[nH]3)n2N)cc1	nt	-4.5	1.6	3.2	-6.9	nt	nt
COc1ccc(C2CC(c3ccc(Cl)cc3)=NN2C(=O)c2cccc([N+](=O)[O-])c2)cc1 (centres undefined)	28.6	2.4	-0.6	8.1	7.3	nt	nt
O=C(COn1nnc2ccc(S(=O)(=O)N3CCOCC3)cc21)NCCc1ccccc1	-7.4	5.5	12.6*	-1.5	7.8	-1.6	1.4
COc1cc(OC)cc(C(=O)NNC(=O)CNC(=O)c2cccs2)c1	-2.9	6.8	9.2*	4.1	6.1	2.8	4.2
COc1ccc(C(=O)c2c[nH]c3ccccc23)cc1	-2.3	-5.3	11.2*	-1.2	12.9	-1.6	0.7
CCCCOc1ccc(C(=O)NCC(=O)NCCOc2ccc(C)cc2)cc1	-4.3	6.4	-3.0	-0.2	-1.7	nt	nt
Cc1ccc(C(=O)OCC(=O)Nc2cc(C(C)(C)C)no2)c(C)c1	17.2	2.0	11.7*	-0.2	9.8	33.0*	17.3*
COc1ccc(C2C(C(=O)N3CCN(c4ccccc4Cl)CC3)CC(=O)N2c2ccc(OC)cc2)cc1 (centres undefined)	nt	-2.3	2.4	1.2	0.6	nt	nt
CCn1cc(Cl)c(C(=O)N2N=C(c3ccc4ccccc4c3)CC2c2ccccc2O)n1 (centres undefined)	18.4	2.5	0.5	-8.8	-6.5	nt	nt
COc1cccc(-c2nnc(SCC(=O)Nc3cccc4ccccc34)n2Cc2ccco2)c1	nt	20.1	6.1	13.6	7.4	nt	nt
COC1=C[C@H](C(=O)NC2CCN(Cc3ccccc3)CC2)[C@@]2(C)Cc3ccccc3[C@H]2CC1=O	nt	-8.4	2.5	-2.8	-1.8	nt	nt
OC(c1ccccc1)(c1ccccc1)C1CCN(CCCNc2ccc(C(F)(F)F)cc2)CC1	nt	-11.2	9.4*	-17.8	16.6	19.5	10.9*
CCCn1c(C)cc(C(=O)COC(=O)c2cc(S(=O)(=O)NCC(C)C)c(Cl)cc2Cl)c1C	22.1	8.6	10.4*	2.2	14.9	20.1*	9.7*
CN1CCN(C(c2ccc(C(F)(F)F)cc2)c2cc(Cl)c3cccnc3c2O)CC1 (centres undefined)	nt	-6.5	12.5*	-2.4	16.3	36.3*	16.4*
SMILES	FAS-TE inh	GC-B act	ADAM17 inh	NPR1 activator	ADAM10 inh	ADAM10 ctr	ADAM17 confirm
CCOC(=O)CC1(C)Oc2ccccc2N1S(=O)(=O)c1ccc(C)cc1 (centres undefined)	nt	4.8	9.9*	-3.7	14.1	8.4	5.8
COc1cc(NC(=O)COC(=O)Cc2ccc(-c3ccccc3)cc2)cc(OC)c1	23.5	-4.8	10.8*	6.2	16.6	22.9*	11.8*
COC(=O)c1cc(-c2ccc(OC)c(OC)c2)c(=O)n2c1CCC2	nt	-2.0	-27.3	4.7	-120.6	nt	nt
N#CCC(CNc1ncc(C(F)(F)F)cc1Cl)OC(=O)c1ccc(Cl)cc1 (centres undefined)	35.0	-4.0	8.7*	-6.9	15.9	35.0*	15.9*
O=c1ccn([C@@H]2O[C@H](CNCc3ccc(-c4cc(C(F)(F)F)ccc4Cl)o3)[C@@H](O)[C@H]2O)c(=O)[nH]1	-6.5	-9.4	-4.3	-3.2	-11.2	nt	nt
O=C1CCCCC1C(Nc1ccc(Cl)cc1)c1ccccc1 (centres undefined)	24.2	-14.2	10.6*	-8.0	18.0	13.6	13.2*
CN(CC(O)CON=C1c2ccccc2-c2ccccc21)S(=O)(=O)c1ccc(Br)cc1 (centres undefined)	34.6	-8.5	8.8*	-14.4	17.5	23.0*	14.2*
CS/C(=C\[N+](=O)[O-])Nc1ccc(F)cc1	-5.4	-3.3	12.7*	0.4	11.9	6.7	3.0
CCCCOCCCNC(=O)C[C@H]1C[C@@]2(C(=O)OC)C(=C[C@H](C(C)C)O[C@@H]2C2CC2)N(Cc2ccc(Cl)cc2Cl)C1=O	nt	-3.6	2.5	-14.2	7.8	nt	nt
CCCNc1ncnc2onc(C)c12	-4.8	-3.9	9.8*	-2.1	5.4	10.7	8.6
Cc1ccc(-c2nnc3n2N=C(c2ccc(-c4ccccc4)cc2)CS3)cc1	nt	-3.2	4.5	-11.8	3.5	nt	nt
CCOC(=O)c1ccc(NS(=O)(=O)c2cnc[nH]2)cc1	-12.2	2.9	9.3*	2.4	-10.2	-4.1	-2.5
COc1cc(C(c2c(C)[nH][nH]c2=O)c2c(C)[nH][nH]c2=O)ccc1OCc1ccc([N+](=O)[O-])cc1	-21.1	13.9	10.0*	-1.2	15.7	15.8	13.2*
